Reference: PubChem BioAssay AID588689 (Southern Research Specialized Biocontainment Screening …, 2011)
The campaign covered roughly 340,000 compounds. About 1,000 (0.29%) were called active. No stated cut-off is given here; in the data, inconclusive means inhibition above about 29% without an active follow-up result; inactive means below that. A selection follows. Potency and affinity values are given separately.

biological target: Genome polyprotein (Dengue virus type 2 (strain 16681-PDK53)) (UniProt P29991); assay: Dengue-2 NS5 methyltransferase inhibitors, primary screen, biochemical, confirmation dose response (AID 588689); details: Dengue-2 NS5 methyltransferase capping enzyme assay, at 25 µM, active compounds read high

inhibition, inactive:
Cc1nc(SCC(=O)NC(C)(C)C)c2c(-c3cccs3)csc2n1 -9.82%
COc1ccc(N2CCN(C(c3nnnn3C3CCCC3)C(C)C)CC2)cc1 (configuration not stated) -0.74%
Cc1ccc(C)n1Cc1ccccc1Cl -24.6%
C=CCNC(=O)COc1c(C)ccc(C)c1C -2.27%
CCOC(=O)N1CCC(N2C(=O)c3ccc(C(=O)NCCC(C)C)cc3C2=O)CC1 -0.65%
O=C(Nc1ccc(C(=O)c2ccc(C(=O)O)c(C(=O)O)c2)cc1)c1ccccc1 6.21%
O=C(O)c1ccc(NC(=O)C(c2ccccc2)c2ccccc2)cc1 -5.43%
NC1=NN(c2c(Cl)cc(Cl)cc2Cl)C(=O)C1 -5.65%
CC(C)(C)C(=O)NC1=NN(c2c(Cl)cc(Cl)cc2Cl)C(=O)C1 6.11%
CC(C)/C=C/C(=O)N1CCC(N2CCC(C(=O)NCC3CCCO3)CC2)CC1 (configuration not stated) 6.04%
O=C(NCc1ccccn1)c1cccc(S(=O)(=O)N2CCc3ccccc32)c1 5.83%
O=C(Nc1ccc(O)cc1C(=O)O)c1ccc2c(c1)C(=O)N(Cc1ccco1)C2=O -4.89%
Cc1c(NC(=O)c2ccc3c(c2)C(=O)N(Cc2ccco2)C3=O)cccc1C(=O)O 6.25%
O=C1CSC(=S)N1/N=C/c1ccc2c(c1)OCCO2 -7.17%
Cc1ccc(OCC(=O)NCCNC(=O)c2cnccn2)cc1C -4.45%
COc1ccccc1C(NC(C)=O)c1cc(Cl)c2cccnc2c1O (configuration not stated) -1.32%
Oc1c(C(Nc2ccccn2)c2cccnc2)cc(Cl)c2cccnc12 (configuration not stated) -1.46%
CCOCCSc1n[nH]c(=O)n1CCc1ccccc1 0.65%
COC(=O)CCCC1=CC2=CC(=O)C(C)(OC(=O)C3CCCC3)C(=O)C2=CO1 (configuration not stated) -2.4%
CCCCC1=CC2=CC(=O)C(C)(OC(=O)C3CCCC3)C(=O)C2=CO1 (configuration not stated) -4.96%
O=C(Nc1ccccc1N1CCCCC1)C1CC(=O)N(c2ccccc2F)C1 (configuration not stated) -1.45%
COCCNc1nc2ccccc2n2cnnc12 -9.27%
N#Cc1c2ccc([N+](=O)[O-])cc2[n+]([O-])n1-c1ccccc1 15.2%
O=[N+]([O-])c1cc(Br)c(Nc2ccccc2)c([N+](=O)[O-])c1 5.88%
CCO[C@H]1OC(C(=O)N2CCN(C)CC2)=C[C@@H](c2ccc(C(F)(F)F)cc2)[C@@H]1CCCO -3.14%
CC1=NN(C(N)=S)C(=O)C1N=Nc1ccc(Br)cc1 (configuration not stated) 7.71%
CC1=NN(C(N)=S)C(=O)C1N=Nc1c(C)cc(C)cc1C (configuration not stated) -2.39%
